Sm TGR inh – qHTS Assay for the Inhibitors of Schistosoma Mansoni Peroxiredoxins | Schistosoma mansoni thioredoxin glutathione reductase (TGR), Q962Y6 | purified TGR, DTNB reduction, TNB absorbance 405 nm | Potency, µM (doses to about 114 µM), for the others: at the top dose activity change, negative = inhibition, usual class: inhibitors | 3% of 360,000 active | AID 485364, 2010; also: potency is read from the fitted curve at half-maximal effect; % is scaled to controls: 0 for no effect and ±100 for the full control effect; nearly all actives have a fitted effect of over 60% in size
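First, TGR (20 nM dispensed) and NADPH were mixed with compound. Second, a 15 min room-temperature incubation followed. Third, further NADPH and then DTNB were added to start the reaction. Finally, TNB absorbance was monitored kinetically.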
Pf growth 96h – Primary qHTS for delayed death inhibitors of the malarial parasite plastid, 96 hour incubation | P. falciparum luciferase reporter growth, 96 h | Potency, µM (top dose mostly 28.7 µM), for the others: top-dose activity change, negative = inhibition, usual class: inhibitors | 6.9% of 320,000 active | AID 504834, 2011; also: potency is read from the fitted curve at half-maximal effect; % is scaled to controls: 0 for no effect and ±100 for the full control effect
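96 h incubation, 37 C, 5% CO2, of luciferase-reporter P. falciparum-infected RBCs (2% hematocrit, 0.05% parasitemia final) with test compounds; endpoint luminescence.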
Pf growth 48h – Primary qHTS for delayed death inhibitors of the malarial parasite plastid, 48 hour incubation; P. falciparum luciferase growth in erythrocytes, 48 h; Potency, µM (titrated, usually from 28.7 µM), for the others: at the top dose activity change, negative = inhibition, usual class: inhibitors; 5.9% of 310,000 active; also: potency is read from the fitted curve at half-maximal effect; % is scaled to controls: 0 for no effect and ±100 for the full control effect
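Luciferase-expressing parasites in RBCs, 2% Hct / 0.1% parasitemia final; RPMI 1640 + 0.5% Albumax; 37 C, 5% CO2, one generation; luminescence read-out, lower signal = inhibition.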
SARS PLP yeast – qHTS of Yeast-based Assay for SARS-CoV PLP. 0.19% of 330,000 active. Potency, µM (top dose mostly 32.9 µM), without a hit: at the highest dose activity, positive = growth rescue, usual class: activators. S. cerevisiae expressing SARS-CoV PLpro, growth rescue; calls by dose curve; also: potency is read from the fitted curve at half-maximal effect; 0% is about no effect; nearly all actives have a fitted effect of over 55% in size
HCV inh – qHTS Assay for Inhibitors of Hepatitis C Virus (HCV); Huh7.5.1 HCVcc-Cre infection, luciferase reporter, 44 h; Potency, µM (titrated, usually from 41.8 µM), without a hit: at the top dose activity change, negative = inhibition, most hits filed as inhibitors; 3.4% of 340,000 active; also: potency is read from the fitted curve at half-maximal effect; % is scaled to controls: 0 for no effect and ±100 for the full control effect
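Whole-lifecycle infectious HCVcc-Cre system; cells 1,000/well, compound then virus (~0.5 moi) added 4 h after plating, 44 h culture. Luciferase read 15 sec following 15 min substrate incubation, room temp.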
HCMV inh – qHTS Assay for inhibitors of the human cytomegalovirus (HCMV); HFF cells, HCMV-luciferase reporter, 72 h; stronger effect = lower value; activity change, negative = inhibition, % at 57.5 µM; 4.5% of 410,000 active; AID 1259415, 2018; in the data active = activity change below about -60%; inconclusive = no clear call, values can overlap the other calls; inactive = above about -39%; also: % is scaled to controls: 0 for no effect and ±100 for the full control effect
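Luciferase read-out from HCMV-luciferase-infected HFFs (MOI 1 PFU/cell) 72 h post infection at 37C; compounds added after 16 h cell attachment; activity normalized between buffer-only basal and Salinomycin (10uM) inhibitor controls.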
Active calls of the source: *; ? = inconclusive; · = no result shown; [ ] = remark or other dose. Most compounds without a hit are left out; they make up all but 15% or so of the library. Unless noted, calls follow the shape of the dose curve; as a rule, active = well fitted curve in the direction sought with a large enough effect; inconclusive = small, poorly fitted or top-dose-only effect, or another doubt; inactive = no such curve, though single readings can be large; an effect the other way counts as inactive or inconclusive.

SMILES | Sm TGR inh | Pf growth 96h | Pf growth 48h | SARS PLP yeast | HCV inh | HCMV inh
COc1ccccc1NS(=O)(=O)c1cccc(C(=O)N/N=C/c2c(CO)cnc(C)c2O)c1 | -19% | ? | 12µM* | -3% | ? | -9
CC(=O)N[C@@H](CCC(=O)O)C(=O)O | · | -19% | 3% | · | · | ·
CS(=O)(=O)Nc1ccccc1C(=O)Nc1cccc(Cl)c1 | -4% | -1%[5.75 µM] | -21% | -3% | -4% | -67*
COc1ccccc1Nc1nc(-c2sc(NC(=O)CC(C)C)nc2C)cs1 | -1% | 1.9µM* | ? | 6% | ? | 29
O=C(NCc1ccccn1)Nc1cccc(NC(=O)NCc2ccccn2)c1 | -2% | ? | 3% | 6% | -5% | 107
Cc1ccc(C)c(OCc2cc(C(=O)NC3CCOC(C)(C)C3)no2)c1 (centres undefined) | -10% | 10µM* | -3% | -2% | · | 47
Cc1cc(C)cc(OCC(=O)N/N=C/c2ccc([N+](=O)[O-])o2)c1 | ? | 31% | 9.3µM* | 1% | 11µM* | ?
CC(C)Oc1ccc2c(c1)OC(c1ccccc1)(C(F)(F)F)NC2=O (centres undefined) | -19% | 0.19µM* | 0.83µM* | 1% | -4% | -18
O=C(C[n+]1cc(-c2ccc(F)cc2)n2c1CCC2)OCc1ccccc1 | 15% | 10% | 14% | -23% | 13% | 32
O=C1Nc2ccccc2N2CCCC12 (centres undefined) | ? | ? | ? | -1% | · | ·
O=C1CSC(=Nc2ccc(O)cc2)N1c1ccc(O)cc1 | 1% | 10µM* | ? | 4% | 2% | 32
O=C(NC1CCCC1)c1ccc2c(=O)n(Cc3ccccc3)c(SCc3ccc([N+](=O)[O-])cc3)nc2c1 | -7% | · | · | · | · | -16
Cc1nn(Cc2ccccc2)c2c1C(c1ccco1)C(C#N)=C(N)O2 (centres undefined) | 50µM* | · | -15% | -3% | -2% | 5
Cc1cccc(N2CCN(C(=S)Nc3ccc4nc5n(c(=O)c4c3)CCCCC5)CC2)c1C | -1% | ? | -29% | 1% | 6.3µM* | 73
Fc1cnc(N2CCN(c3ccccc3)CC2)nc1N1CCN(c2ccccc2)CC1 | 6% | 0% | 13µM* | -9% | ? | ?
O=C(CCN1C(=O)/C(=C\c2ccccc2F)SC1=S)N1CCCCC1 | -9% | ? | 7% | -4% | 3% | 19
COc1ccc(C(=O)Nc2cccc(-c3cc4ccccc4oc3=O)c2)cc1[N+](=O)[O-] | 0% | 31% | 13µM* | -4% | ? | 18
COC(=O)c1ccc([C@H]2Nc3ccc(S(=O)(=O)Nc4cccc(C)c4)cc3[C@H]3C=CC[C@H]32)cc1 | 25µM* | · | · | · | · | 10
CC1(OC(=O)CCc2ccccc2)C(=O)C=C2C=C(c3ccc(C#N)cc3)N(C3CCCCC3)C=C2C1=O (centres undefined) | -36% | ? | ? | 0% | ? | 13
COc1c(S(=O)(=O)NCCN2CCOCC2)ccc(Cl)c1Cl | -4% | · | 12% | 12% | 10% | -3
Cc1cc(N2CCOCC2)nc(NCc2ccccc2)n1 | 10%[11.4 µM] | 8% | · | 2% | 13µM* | -38
COc1cccc(-c2noc(CCCC(=O)Nc3ccc(C(N)=O)cc3)n2)c1 | -4% | -17% | 37% | 2% | 0% | -6
O=CNc1cc(-c2cccc(F)c2)cn2c(-c3ccc(F)c(Cl)c3)cnc12 | · | · | · | · | · | 48
CO/N=C1\CN(c2nc3c(cc2F)c(=O)c(C(=O)O)cn3C2CC2)CC1CN (centres undefined) | · | 1.7µM* | 1.9µM* | · | · | ·
Cc1cc(=O)[nH]c(SCC(=O)Nc2ccc(S(N)(=O)=O)cc2)n1 | -1% | 60% | -15% | 0% | 17% | -61*
SMILES | Sm TGR inh | Pf growth 96h | Pf growth 48h | SARS PLP yeast | HCV inh | HCMV inh
C1CN(CCN2CCOCC2)CCN1 | -33% | -33% | -15% | -4% | 12% | ·
COc1cccc(C#Cc2c(C=O)n(C)c3ccccc23)c1 | -5% | ? | 13µM* | 10% | ? | 6
COc1ccccc1/C=N/NC(=O)c1ccc(NC(=O)c2cccc([N+](=O)[O-])c2)cc1 | 8% | -1% | 5.2µM* | -1% | · | ·
COc1ccc(C2Nc3ccccc3C(=O)N2Cc2ccco2)cc1COc1ccc(F)cc1 (centres undefined) | ? | 6.6µM* | 2.1µM* | 14% | ? | 22
CN(C)S(=O)(=O)c1cccc(C(=O)Nc2ccc(Cl)cn2)c1 | 14%[11.4 µM] | ? | · | 9% | -29% | -16
CCc1nc2ccc(C(=O)Nc3cc(-c4ccccc4)ccc3OC)cn2c1N(C=O)CCC(C)C | · | · | · | · | · | 0
O=C(O)Cn1c2ccccc2c2n[nH]c(=S)nc21 | -36% | 3.7µM* | -5% | 9% | 23% | 13
CCn1c(=O)c(=O)n(CC)c2cc(N3CCCCC3)c(NC(=O)c3cccc(OC)c3)cc21 | 5% | · | · | · | · | -2
COc1ccc2cc3cc(C(=O)NCCCN4CCOCC4)oc3nc2c1 | 0% | 1.2µM* | ? | 2% | -27% | 40
COc1cc([C@@H]2CC=C(C(=O)O)[C@H](c3ccc(C)cc3)N2S(=O)(=O)c2ccc(C)cc2)cc(OC)c1OC | · | · | · | -2% | 15% | -18
Cc1cc(F)ccc1NC(=O)Cn1c(=O)ccc2cc(S(=O)(=O)N3CCC(C)CC3)ccc21 | 4% | · | · | · | · | 24
CCOC(=O)CCCC(=O)N1CCOCCOCCOCC1 | 16% | -17% | -26% | 1% | 11% | 14
O=C(CN1C(=O)NC2(CCCC2)C1=O)NCCc1ccc(F)cc1 | · | · | · | 4% | -13% | 36
O=C(NCc1ccco1)C1CCN(c2nc3ccccc3n2Cc2ccc(F)cc2)CC1 | ? | 10µM* | · | -2% | -11% | 2
CCOC(=O)c1cc(-c2ccc(C)cc2)n(CC(=O)Nc2cc(C)ccc2C)c1C | 4% | · | · | · | · | 1
CCC(CC)C(=O)Nc1nnc(S(=O)(=O)Nc2ccccc2C)s1 | -7% | 15% | 11% | 0% | 20% | 39
O=C(/C=C/c1ccco1)Nc1cccnc1 | · | 64% | 90% | -3% | -5% | 7
CNC(=O)CSc1nnc(-c2ccco2)n1-c1ccccc1 | -1% | 56% | 5% | 2% | 12% | -1

Assay outcomes (PubChem)
